The entries come from a sample that favours hits as a whole.
FECH block – blocks human mitochondrial ferrochelatase activity; P22830; purified FECH, Ni-mesoporphyrin absorbance 550 nm; calls only at 10 µM (by protocol); actives 3.3% (n = 20,000); AID 1671448;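 active means enzyme reaction rate more than 3 SD below the solvent-only control wells on the same plate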;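 further: lower slope than DMSO wells means FECH inhibition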
Target sequence (P22830 whole entry, looked up): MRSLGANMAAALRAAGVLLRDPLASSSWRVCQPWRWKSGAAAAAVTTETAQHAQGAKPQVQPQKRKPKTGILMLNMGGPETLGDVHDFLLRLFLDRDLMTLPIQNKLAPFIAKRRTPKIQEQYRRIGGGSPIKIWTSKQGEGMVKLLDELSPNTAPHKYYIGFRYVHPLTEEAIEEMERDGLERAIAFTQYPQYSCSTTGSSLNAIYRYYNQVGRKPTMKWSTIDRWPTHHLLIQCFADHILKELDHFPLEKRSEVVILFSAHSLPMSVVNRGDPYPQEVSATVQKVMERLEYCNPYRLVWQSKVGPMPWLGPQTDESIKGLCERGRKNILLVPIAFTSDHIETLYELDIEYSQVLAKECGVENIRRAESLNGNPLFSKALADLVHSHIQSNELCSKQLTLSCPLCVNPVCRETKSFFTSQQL
Calls only.

For Cc1csc(NC(=O)C(=O)N2CCN(C)C3(CCN(C)CC3)C2)n1 the results were FECH block inactive.
CCc1ccccc1OCC(=O)Nc1ccccc1SCc1cc(=O)n2c(ncn2C(C)C)n1 was read as FECH block inactive.
CC(C)OCCCNc1nc(Nc2ccc(Cl)cc2)c2cnn(-c3ccccc3)c2n1 was read as FECH block active.
For CCc1c(C)nc2ncnn2c1Sc1ccc(NS(=O)(=O)c2ccccc2Cl)cc1 the results were FECH block inactive.
O=C(CN1c2ccc(F)cc2-c2ccccc2S1(=O)=O)NCCCN1CCOCC1 was read as FECH block inactive.
`Cc1ccc(N(Cc2nc3nc(C)cc(C)n3n2)C(=O)c2cccc(C)c2)cc1` gave FECH block active.
For COc1ccccc1C1CCN(C(=O)CCC(=O)NC2CCCC2)CC1 the results were FECH block inactive.
For CCn1cnnc1CCNc1ncnc2sc(C)c(C)c12 the results were FECH block inactive.
For O=C(CN1N=C(c2ccccc2)c2ccccc2S1(=O)=O)Nc1cccc(Cl)c1 the results were FECH block active.
For CN(CC(=O)NCc1ccccc1F)Cc1cccc2ncccc12 the results were FECH block inactive.
`CC1CC(=O)Nc2cc(S(=O)(=O)CCC(=O)Nc3ccc(S(N)(=O)=O)cc3)ccc2S1` (stereo not given) gave FECH block inactive.
For CCOc1ccccc1NC(=O)CN1c2ccc(C(C)C)cc2-c2ccccc2S1(=O)=O the results were FECH block active.
COc1ccc(-c2ncc3c(=O)n(Cc4ccccc4C)c(=O)n(C)c3n2)cc1 was read as FECH block inactive.
`Cc1ccc(NC(=O)CNc2nccc(-c3ccc(C)nc3C)n2)c(F)c1` gave FECH block inactive.
For CSc1nc(-c2ccc(C)cc2)c(C#N)c(N2CCC(C(N)=O)CC2)n1 the results were FECH block inactive.
CN(Cc1csc(-c2ccccc2)n1)C(=O)c1cccc(-n2cnnc2)c1 was read as FECH block inactive.
Screening CCOc1ccccc1N(Cc1nc2nc(C)cc(C)n2n1)C(=O)c1ccc(C)cc1 returned FECH block inactive.
`CCN(Cc1noc(C)n1)C(=O)CC1CCc2ccccc21` (stereo not given) gave FECH block inactive.
CCOC(=O)c1cc2ccsc2n1CC(=O)Nc1c(C)cc(C)cc1C was read as FECH block active.
For CCc1cccc(C)c1NC(=O)CN1CCCN(Cc2ccc(C)cc2)S1(=O)=O the results were FECH block inactive.
`CCc1c(C)nc2ncnn2c1Sc1ccc(NC(=O)c2ccc(OC)cc2)cc1` gave FECH block inactive.
`Fc1ccc(Nc2nc(NCC3CCCO3)nc3c2cnn3-c2ccccc2)cc1` (stereo not given) gave FECH block inactive.
For CC(C)(C)c1ccc(-c2nc3nc(CN4CCc5ccccc5C4)cc(=O)n3[nH]2)cc1 the results were FECH block active.
For O=C1CN(Cc2cccc(C(F)(F)F)c2)S(=O)(=O)c2ccccc2N1Cc1ccccc1 the results were FECH block inactive.
Screening CCCn1cnc2nc(CSc3ccccc3NC(=O)c3ccc(F)cc3)cc(=O)n21 returned FECH block active.
`COc1ccccc1N1CCN(Cc2cc(=O)n3[nH]c(-c4cccc(C)c4)nc3n2)CC1` gave FECH block active.
`Cc1ccc(S(=O)(=O)NCCn2c(C(F)(F)F)nc3cccnc32)cc1` gave FECH block inactive.
CCOc1ccc(S(=O)(=O)N2CCN(c3cc(-c4cccc(F)c4)ncn3)CC2)cc1 was read as FECH block inactive.
`COc1ccc(NCc2cc(=O)n3[nH]c(-c4ccc(C(C)(C)C)cc4)nc3n2)cc1` gave FECH block inactive.
Screening CCOc1ccc(-c2ccnc(CC3CCN(C)CC3)n2)cc1C(=O)O returned FECH block inactive.
For Cc1ccc(N2C(=O)N(Cc3cc(=O)n4ccccc4n3)c3ccccc3S2(=O)=O)cc1 the results were FECH block inactive.
Cc1noc(C)c1C1CCCN1C1CCN(c2ccc3c(c2)OCO3)CC1 (stereo not given) was read as FECH block inactive.
Screening CCC(=O)Nc1ccccc1-c1nnc(SCC(=O)Nc2cccc(OC)c2)[nH]c1=O returned FECH block inactive.
For Cc1cccc(C)c1NC(=O)CSCc1nc(-c2ccccc2)no1 the results were FECH block inactive.
For Cc1sc2nc(CCN)nc(N3CC=CCC3)c2c1C the results were FECH block inactive.
Screening CCCN(CCC)c1ncc(NS(=O)(=O)c2cc(C)cc(C)c2)cc1C(=O)O returned FECH block active.
For CSc1nccc(-c2ccc(Cl)cc2Cl)n1 the results were FECH block active.
`COc1ccc(C[C@@H]2C3=C(CCCC3)CCN2C(=O)c2cn[nH]n2)cc1` gave FECH block inactive.
For Cc1ccc(NC(=O)CN2CCN(Cc3ccc(Cl)cc3)S2(=O)=O)cc1C the results were FECH block inactive.
COc1ccc(C(=O)N(Cc2nc3nc(C)c(Cl)c(C)n3n2)c2ccccc2)cc1OC was read as FECH block inactive.
Screening CC(C)(C)c1ccc(-c2nc3nc(CN4CCN(c5ccccc5)CC4)cc(=O)n3[nH]2)cc1 returned FECH block inactive.
Screening O=C(CN1CCCN(Cc2ccccc2Cl)S1(=O)=O)Nc1cccc(Br)c1 returned FECH block inactive.
CCN(CC)CCN1C(=O)c2c(NC(C)=O)c3cc(F)ccc3n2CC1(C)C(=O)NC1CCCC1 (stereo not given) was read as FECH block inactive.
`Cc1cc(N(C)C)nc(N2CCN(S(=O)(=O)c3ccc(C)c(C)c3)CC2)n1` gave FECH block inactive.
CCn1c(=O)n(CCOc2ccc(F)cc2)c(=O)c2cnc(-c3ccc(Cl)cc3)nc21 was read as FECH block active.
`CCCc1c(C)nc2ncnn2c1Sc1ccc(NC(=O)c2ccc(C)cc2)cc1` gave FECH block inactive.
Screening CCOc1ccc(S(=O)(=O)NCCn2c(-c3ccc(F)cc3)nc3cccnc32)cc1 returned FECH block inactive.
Screening c1ccc(-c2noc(CCCc3c[nH]c4ccccc34)n2)cc1 returned FECH block inactive.
COc1cccc(OC)c1-c1ccc2nc(CO)[nH]c2c1 was read as FECH block active.
`COc1cc(C)ccc1S(=O)(=O)N1CC[C@H]2CC[C@@H](C1)N2` gave FECH block inactive.
Screening CCC(CC)C(=O)Nc1cc(C)nn1-c1ncnc2c1cnn2-c1cccc(Cl)c1 returned FECH block active.
For O=C(O)C1CC(=O)N(c2ccc(CCc3ccccn3)cc2)C1 (stereo not given) the results were FECH block inactive.
Screening COC(C)c1cccc(-c2ncccc2Cl)c1 (stereo not given) returned FECH block inactive.
`NS(=O)(=O)c1ccc(CCNC(=O)C2=Cc3ccccc3OC2)cc1` gave FECH block inactive.
Screening O=C(NCc1csc(N2CCOCC2)n1)c1cnn2c1CCCC2 returned FECH block inactive.
For CCC(Nc1cccc(OC)c1)C(=O)N(C)Cc1cccc2cccnc12 (stereo not given) the results were FECH block inactive.
Screening O=C(NC1CC1)C1CCCN(C2CCN(C(=O)c3ccc4[nH]ccc4c3)CC2)C1 (stereo not given) returned FECH block inactive.
For CCCNC(=O)c1[nH]cnc1C(=O)NCCc1c[nH]c2ccccc12 the results were FECH block inactive.
For c1ccc(-c2nc(C3NCCc4[nH]cnc43)cs2)cc1 (stereo not given) the results were FECH block inactive.
Screening O=C(CCN1CCC(OCc2cccnc2)CC1)NC1CCCCCC1 returned FECH block active.
Screening Cc1ccc(C(=O)Nc2ccccc2SCc2cc(=O)n3c(ncn3C(C)C)n2)cc1F returned FECH block inactive.
`Cc1ccc(NC(=O)NCCn2c(-c3ccncc3)nc3cccnc32)c(C)c1` gave FECH block active.
